# According to PubChem BioAssay AID2685 (National Center for Advancing Translational Sciences (NCATS), 2010):
# About 2,100 (0.66%) of roughly 320,000 compounds were called active. Another 53% or so got no clear call; they are omitted. Calls follow the shape of the dose curve; as a rule, active = well fitted inhibition curve with a large enough effect in the signal ratio, with a control signal flat (not every such curve was filed as active); inconclusive = small, poorly fitted or top-dose-only effect, or effect the other way, or a change in a side signal; inactive = flat fitted curve, though single readings scatter; the % refers to the signal ratio. The full list was thinned out, with actives kept by preference.
# Assay: qHTS Assay for Lipid Storage Modulators in Drosophila S3 Cells;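 as to cell number change: cells counted by Cell Tracker Red CMTPX staining in the red channel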; as to lipid storage change, negative = inhibition: % is scaled to controls: 0 for no effect and ±100 for the full control effect
# Conditions: BODIPY lipid droplet fluorescence, 18-24 h, cells fed with added oleic acid; cell number change: measured here: cell count max response; series mostly up to 46.1 µM
# From the text: NIH Molecular Libraries Probe Production Centers Network [MLPCN] NIH Chemical Genomics Center [NCGC] MLPCN Grant: 1 R03 MH085686-01 Assay Submitter (PI): Beller, Mathias; Max-Planck-Institut fur Biophysikalische Chemie NCGC Assay Overview: Storing lipids as a reservoir for energy or the anabolism of elementary metabolites is a common feature of probably all cells and is conserved from bacteria to humans. The universal cellular lipid storage organelle is the so-called lipid storage droplet (LD). Although ubiquitous, LDs share a simple structure composed of a hydrophobic core that harbors the storage lipids, which is shielded by a droplet-specific phospholipid monolayer to which proteins are attached. The current model of LD biogenesis involves an incorporation of the lipid core into the membrane leaflets of the endoplasmic reticulum (ER) followed by a subsequent budding-like maturation of a LD, which ultimately pinches off. Once released, LD volume can increase by localized lipogenesis or fusion of existing droplet. Storage lipids are re-mobilized enzymatically by lipase activity. Lipase regulation in the adipocyte is heavily studied and involves multiple components including catecholamine signaling, the LD-associated proteins Perilipin and comparative gene identification (CGI-58) and at least two lipases named hormone sensitive lipase (HSL) and adipocyte triglyceride lipase (ATGL). LD regulation outside of the adipocyte is poorly understood and only few components are known. However, there is an urgent need to learn more about ectopic fat depots as mislocalized storage of lipids, for example in the liver or muscle, is an eminent health problem associated with insulin resistance or the metabolic syndrome. We developed a laser-scanning cytometer assay to enable 1,536-well screening and combined the results of the small molecules screen with an RNAi database based on lipid storage.
# Triacsin C (Sigma-Aldrich T-4540), an inhibitor of long-chain fatty acyl CoA synthetase that blocks synthesis of triglycerides, was used as a positive control for lipid under-storage. A total of 23 nL of compound solution of different concentrations were transferred to the assay plates using a Kalypsys pin tool equipped with a 1,536-pin array containing 10-nL slotted pins (FP1S10, 0.457-mm diameter, 50.8 mm long; V&P Scientific). One microliter of oleic acid (400 uM) was added, and the plate was lidded with stainless steel rubber gasket lined lids containing pinholes. […] Fluorescence was detected by excitation of the fluorophores with a 488-nm laser on an Acumen Explorer (TTP Lab Tech). The total intensity in channel 2 (500-530 nm) reflected lipid droplet accumulation. Cells were detected using channel 3 (575-640 nm) with 5-um width and 100-um depth filters. The ratio of the number of objects in PMT channel 2 over the number of objects in PMT channel 3 was also calculated. Percent activity was computed relative to an internal control (100% inhibited lipid droplet deposition due to the presence of 20 uM Triacsin C), which was added to 32 wells/plate.
# Potency is read from the fitted curve at half-maximal effect.
Compound,Potency,cell number change,"lipid storage change, negative = inhibition"
CCOC(=O)C1=C(C)OC(N)=C(C#N)C1c1ccccc1 (centres undefined),–,2.6%,8.87% [at 9.22 µM] (inactive)
Cc1ccc(NC(=O)NCc2cccn2C)cc1C,inactive,7.96%,–
COc1ccc(N2CCN(C(=O)CSc3ccc(C)cc3)CC2)cc1,inactive,6.76%,–
O=C(Cn1nnc(-c2ccc(OCc3ccccc3F)cc2)n1)N1CCOCC1,inactive,-16.4%,–
C1=CC2CC1CC2CN1CCN(Cc2ccccc2)CC1 (centres undefined),inactive,–,–
COCCNC(=O)c1ccc2c(c1)S(=O)(=O)c1cc(Cl)ccc1C2=O,5.8 µM (active),9.21%,–
COc1ccc([C@H]2CC(=O)C=C(c3ccc4c(c3)OCO4)C2)cc1,inactive,2.65%,–
O=C(CSc1ccccc1)Nc1nnc(C2CC2)s1,inactive,6.15%,–
O=C1C(=O)c2ccccc2C([O-])=C1[n+]1ccccc1,inactive,19.4%,–
O=C(/C=C/c1ccccc1)Nn1c(-c2cccs2)nc2ccccc2c1=O,inactive,20.7%,–
O=C(Oc1ccccc1/C=C\C(=O)c1cc2ccccc2o1)c1ccccc1,14.6 µM (active),–,–
COc1ccccc1Nc1nn2c(=O)c3ccc(C(=O)NCc4cccnc4)cc3nc2s1,inactive,-12.9%,–
Cc1ccc(OCCC(=O)OCC(=O)Nc2ccc(Cl)cn2)cc1,inactive,-15.3%,–
CCc1ccc(CNC(=O)CCCn2c(=O)c3cccn3c3cccnc32)cc1,inactive,–,–
COc1ccc(OCC(=O)N2CC3(C)CC2CC(C)(C)C3)cc1 (centres undefined),inactive,–,–
COc1ccc([C@@H]2C[C@H](c3ccccc3)Oc3cc(OC)c(OC)c(OC)c32)cc1,4.61 µM (active),-18.2%,–
Cn1c2ccc(Br)cc2c2nnc(SCC(=O)O)nc21,inactive,–,–
O=C(c1ccco1)N1N=C(c2ccc3nccnc3c2)CC1c1ccccc1 (centres undefined),inactive,13.8%,–
COCCn1c(C(F)(F)F)ccc(NC(=O)c2ccccc2)c1=O,8.2 µM (active),27.8%,–
O=C(NCCCN1CCCCC1)c1ccc(CS(=O)c2ccc(F)cc2)o1 (centres undefined),inactive,–,–
O=C(Nc1ccccc1F)C1COc2ccccc2O1 (centres undefined),inactive,–,–
Nc1nc(SCc2ccccc2Cl)nc2nc3c(cc12)CCCC3,inactive,-12.1%,–
CCN(/C=N/S(=O)(=O)c1ccc(Cl)cc1)CC,inactive,6.24%,–

Compound,Potency,cell number change,"lipid storage change, negative = inhibition"
Cc1cc(C)c(S(=O)(=O)N2CCN(S(=O)(=O)N3CCOCC3)CC2)c(C)c1,inactive,9.13%,–
CC(C)[C@H](N)c1cn([C@@H](CC(N)=O)C(=O)N2CCNCC2)nn1,inactive,10%,–
COC(CNC(=O)c1ccc(N2CCc3ccccc32)c([N+](=O)[O-])c1)OC,20.6 µM (active),-26.9%,–
COc1ccc(-c2noc(CSc3nc4ccccc4c(=O)n3-c3ccc(C)cc3)n2)cc1,inactive,13.3%,–
NC(=O)c1c(NC(=O)c2ccccc2)sc2c1CCC2,inactive,-24.3%,–
Cc1cc(C(=O)CCC(=O)Nc2ncccc2O)c(C)s1,inactive,23.7%,–
CCCc1c(C(=O)N/N=C(/C)c2ccncc2)nnn1-c1nonc1N,inactive,8.62%,–
O=C(Nc1cccc(NC(=O)c2ccc([N+](=O)[O-])o2)c1)c1ccco1,5.8 µM (active),19.2%,–
COc1ccc(C(=O)NCc2oc(-c3ccccc3)cc2C(=O)O)cc1,inactive,-4.88%,–
C/C(=N\O)C(=O)Nc1ccccc1,inactive,5.48%,–
CC(C)(C)c1ccc(S(=O)(=O)/N=C2\C=C(NS(=O)(=O)c3ccccc3)C(=O)c3ccccc32)cc1,inactive,-1.8%,–
O=C(Nc1ccccc1-c1nc2ccccc2[nH]c1=O)c1cccs1,9.2 µM (active),7.26%,–
Cn1cnnc1Sc1ccc(C(F)(F)F)cc1[N+](=O)[O-],inactive,20.3%,–
CCOC(=O)N1CCN(C2=C(NS(=O)(=O)c3ccc(C)cc3)C(=O)c3ccccc3C2=O)CC1,inactive,-13.9%,–
Cc1nc(C)c(C(=O)OCC(=O)Nc2cccc(C)c2C)s1,16.4 µM (active),-21.3%,–
CCC1CCCCN1CCCNC(=O)C1CCCN(c2nn3c(=O)cc(C)nc3s2)C1 (centres undefined),inactive,–,–
COc1ccc(CN(C)S(=O)(=O)c2nnc(NC(=O)c3ccccc3OC)s2)cc1OC,inactive,-3.88%,–
CCn1cc(C(=O)NCCCN(CC(C)C)CC(C)C)c(=O)c2cc(S(=O)(=O)N3CCOCC3)ccc21,inactive,21.3%,–
COC(=O)c1ccc(CSc2nc3ccccc3c(=O)n2N)cc1,inactive,-1.8%,–
CS(=O)(=O)c1cccc(C(=O)Nc2ccc(-c3nc4ccccc4[nH]3)cc2)c1,inactive,86.3%,–
CC(=O)NCCC(=O)Nc1ncc(S(=O)(=O)c2ccc([N+](=O)[O-])cc2)s1,inactive,18.8%,–
Cc1c(C(=O)NCCN(C)C)oc2ccc(S(=O)(=O)N3CCCC3)cc12,0.116 µM (active),13.1%,–
Cc1cccc(C)c1NC(=O)Cn1c(=O)n(CCCC(=O)NC2CCN(Cc3ccccc3)CC2)c(=O)c2ccccc21,4.11 µM (active),-10.3%,–
